Data on 40 compounds can be found in PubChem BioAssay (NCI).

The structures appear in SMILES notation. Several values for one entry are separate records, joined by “and”; a condition that tells them apart may be missing. Identical values can stand only once. About 83,000 compounds went through this panel and 20% of them were active in at least one assay; those are over-represented in the sample as a whole.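 Negative percent growth values reflect cell death: -40 means 40% of the cells present at the start died, and -100 means all died.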 A number with no mark means an inactive call. Activity calls are given as the source filed them. Rule for the calls: active = growth percent below 10; inactive = the rest.

In this test the test system is MDA-MB-468 breast. Briefly: NCI-60 one-dose screen, 48 h (100 = growth as untreated, 0 = no growth, -100 = all killed). Conditions: 10 µM unless noted.
On to `Cc1c(-c2nc3ccc(F)cc3c(=O)[nH]2)c2ccccc2n1C`, for which the growth is 6.2% (active). Then `O=C(C[C@@H](C(=O)NCc1cccc(C(F)(F)F)c1)N1C(=O)[C@@H](N2C(=O)OC[C@@H]2c2ccccc2)[C@H]1/C=C/c1ccccc1)NC1CCN(Cc2ccccc2)CC1`, with -1.25% (active); and `COc1cc2oc3cc(C)oc(=O)c3c2cc1OC`, with 91%; and `CCCCCCN(CCCCCC)CCC(=O)Nc1ccc(S(=O)(=O)c2ccc(NC(=O)CCN(CCCCCC)CCCCCC)cc2)cc1`, with 92.9%. Then `Cn1cnc([N+](=O)[O-])c1Sc1ncn[nH]1`, with 73.5%; and `O=C(N/N=C/c1ccc(O)cc1O)c1ccc(Nc2ccnc(C(F)(F)F)c2)cc1`, with 29.5%; and `CC1=CC=C(NC(=O)/C=C/c2ccccc2)CC1Nc1nccc(-c2cccnc2)n1` (stereo not given), with 3.07% (active). In the case of `CCOC(=O)Nc1ccc2nc(Sc3ccc(Cl)cc3)sc2c1` it was 0.385% (active); in that of `O=C1C=CC(=O)N1C1c2ccccc2-c2ccccc21`, 66.9%.

Regarding `CC(=O)c1ccc(Nc2nccc(-c3ccc4ccccc4c3)n2)cc1`, the growth was 76.8%. Turning to `COC(=O)CCc1cc(O)c2c(c1)[C@@H](C(=O)OC)[C@H](c1ccc(O)c(O)c1)O2`, the growth is 83.4%. Consider `O=C(O)c1ccc2c3c(ncnc13)-c1ccccc1C2=O`, for which the growth is 95.7%.

Regarding `COc1cc(OC)c(S(N)(=O)=O)cc1C(=O)/C=C/c1ccc(C)cc1`, the growth is -36.2% (active).

As to `Clc1ccc(/C=C/c2ccccn2)c(Cl)c1`, the growth was 29.3%. Then `CCOP(=O)(OCC)OC[C@]12CCC(C)(C)CC1C1=CC[C@@H]3[C@@]4(C)CCCNC(C)(C)[C@@H]4CC[C@@]3(C)[C@]1(C)CC2` (stereo not given in full), with 53.5%; and `Cc1ccc(OC2=C(C#N)C(=N)N3C(=NN2)Sc2c(C)ccc(C)c23)cc1`, with 110%; and `COc1ccc(CN2CCc3c(Sc4ccccc4)nc(N)nc3C2=O)c(OC)c1`, with 48.2%.

Consider `CCN(CC)CCCC(C)N=C(C1=C(C(=NC(C)CCCN(CC)CC)c2cccc(OC)c2)C(=O)NC1=O)c1cccc(OC)c1` (stereo not given), for which the growth is -50.4% (active). `C[C@@H]1C[C@H]2C(=O)O[C@@H](C)[C@H](NC(=O)[C@H](Cc3cc(F)cc(F)c3)NC(=O)Nc3ccc(Cl)cc3F)C(=O)N3C[C@H](O)C[C@H]3C(=O)N3CCN(C)C[C@H]3C(=O)N[C@@H](C)C(=O)N2C1`: the growth is 11.5%.

As for `COc1cccc(-n2cc(-c3nc(Nc4cc(C)[nH]n4)c4ccccc4n3)nn2)c1`, the growth is 48.1%. In the case of `O=C1c2c[n+](Cc3ccccc3)ccc2-c2nc3ccccc3c3ccnc1c23`, the growth was -59.2% (active). In the case of `C#Cc1cccc(NC(=O)c2ccc(Cl)cc2Cl)c1` it was 102%; in that of `Fc1ccccc1CSc1ncnc2nc[nH]c12`, 97.6%. Take `CCCCSC1=C(Cl)CN(c2ccccc2)C1=O`: the growth is 84.6%.

`C/C(=N\NC(=O)/C=C/CC(=O)O)c1nnn(-c2ccc([N+](=O)[O-])cc2)c1C`: the growth is 99.8%. On to `O=C(Cn1cc(CSc2nc3ccccc3o2)nn1)Nc1ccc([N+](=O)[O-])cc1`, for which the growth is 98.7%. Then `Cn1c(=O)c2c(nc(Br)n2CC(=O)Nc2ccc(F)cc2)n(C)c1=O`, with 109%; and `C=CCn1c(C)nc2ccc(Nc3nc(Nc4ccc(F)cc4)nc4ccccc34)cc21`, with 49.3%. Regarding `Nc1cc2c(cc1Cl)C(=O)c1ccccc1C2=O`, the growth was 70.2%.

On to `CCNCCNc1cc(C2CCCCC2)c(C#N)c2nc3ccccc3n12`, for which the growth was -45.3% (active). Then `COc1ccc(C(O)c2cc3c(N)c(C(=O)Nc4ccc(Cl)cc4)sc3nc2C)cc1` (stereo not given), with 3.39% (active).

As to `CN1CC(c2ccc(Br)cc2)C(C(=O)c2ccc(Br)cc2)C12C(=O)Nc1ccccc12` (stereo not given), the growth is 81.4%.

On to `CCOc1ccc2cc(-c3nn(CC4CCNCC4)c4ncnc(N)c34)ccc2c1`, for which the growth was 93.3% and 40.5%.

With `Clc1cccc(C2Cc3cnccc3-c3[nH]c4ccncc4c32)c1` (stereo not given), the growth is 5.96% (active).

For the compound `COc1ccc(Cc2nnc(Nc3nc4ccccc4s3)s2)cc1`, the growth was 92.6%.

As for `Cc1ccc(NC(=O)c2nc(S(C)=O)oc2-c2ccc(F)cc2)cc1Nc1nccc(-c2cccnc2)n1` (stereo not given), the growth was 10.6%. Then `Cn1c(=O)c2c(nc(N/N=C/c3ccccc3Cl)n2C)n(C)c1=O`, with 102%; and `CCc1ccc(C(=O)/C=C/C23c4ccccc4C(c4ccccc42)C2C(=O)NC(=O)C23)cc1` (stereo not given), with -15.9% (active). In the case of `CCCN1C(=O)N(CCC)C2C1NN=c1s/c(=C3\C(=O)N(C(C)C)c4ccccc43)c(=O)n12` (stereo not given) it was 35.7%; in that of `C=C(C)[C@@H]1CC[C@]2(CO)CC[C@]3(C)[C@H](CC[C@@H]4[C@@]5(C)CCC(NCCc6ccc(O)cc6)C(C)(C)[C@@H]5CC[C@]43C)[C@@H]12` (stereo not given in full), -91.7% (active).
